Results as given in PubChem BioAssay AID2315 (National Center for Advancing Translational Sciences (NCATS), 2010).
Values joined by “and” are separate entries in the source; they are usually repeats but may differ in a detail not shown here. Equal entries are not always repeated. Screen size: about 290,000 compounds; about 27,000 (9.3%) were called active. No stated cut-off is given here; in the data, active means inhibition mostly above about 28% (no sharp cut-off); inactive means mostly below about 43%. Only a selection was taken, and actives are over-represented in it overall.

assay: A qHTS for Small Molecule Inhibitors of Shiga Toxin; conditions: Vero cells, Shiga toxin protein synthesis inhibition reporter; at 38.7 µM, hits give high values; further: 0% is about no effect

For `CC1=C(C(=O)NC2CC(C)(C)Cc3c2cnn3-c2ccc(C)cc2)OCCO1` (centres undefined), which inhibition is on record?
Its inhibition is -2.9% (inactive).

Which inhibition does the source give for `Cc1cccc(CCNC(=O)Cn2ncc3c([nH]c4ccc(C)cc43)c2=O)c1` here?
Its inhibition is 15.3% (inactive).

For `Cc1ccc(-c2noc(CSc3nnc(-c4ccccc4)n3C)n2)cc1`, which inhibition is on record?
The inhibition was -2.98% (inactive).

Which inhibition does the source give for `O=C(Cn1c[n+](CC(=O)c2ccc([N+](=O)[O-])cc2)cn1)c1ccc([N+](=O)[O-])cc1` here?
The inhibition was -3.01% (inactive) and 31.4% (inactive).

Which inhibition does the source give for `COc1ccc(C2CC(O)(c3ccccc3)Oc3cc(C)cc(C)c32)cc1` (centres undefined) here?
Its inhibition is 17.1% (inactive).

For `C/C(=N/NC(=O)c1ccn(C)n1)c1ccncc1`, which inhibition is on record?
The inhibition was 81.2% (active).

For `Oc1ccccc1C1=NN(c2ccccc2)C(c2ccccc2)C1` (centres undefined), which inhibition is on record?
Its inhibition is 55.6% (active).

Which inhibition does the source give for `O=C(NC(=S)Nc1ccccc1N1CCCCC1)c1ccc(F)cc1` here?
Its inhibition is -27.2% (inactive).

For `O=C(c1ccc2c(c1)OCO2)N1CCOCC1`, which inhibition is on record?
The inhibition was 1.95% (inactive).

For `O=C(NNC(=S)Nc1ccc(Br)cc1Cl)c1ccco1`, which inhibition is on record?
Its inhibition is 59.2% (active).

Which inhibition does the source give for `CN(C(=O)CN1C(=O)S/C(=C\c2ccccc2F)C1=O)C1CCS(=O)(=O)C1` (centres undefined) here?
The inhibition was -0.834% (inactive).

For `COc1ccc(CSc2nnnn2-c2ccc(O)cc2)cc1F`, which inhibition is on record?
The inhibition was 19.9% (inactive).

For `CCc1ccc2oc(-c3ccc(N)cc3)nc2c1`, which inhibition is on record?
The inhibition was 47.9% (active).

Which inhibition does the source give for `Cc1cc(NC(=O)CSc2nc3c(cc2C#N)CCCCC3)no1` here?
The inhibition was 78.8% (active).

Which inhibition does the source give for `CCOc1cc(/C=N/Nc2cc(C)nc3ccc(C)cc23)ccc1O` here?
Its inhibition is 16.6% (inactive).

For `CC1(C)CC(=O)C/C(=N\NC(=O)c2cccs2)C1`, which inhibition is on record?
Its inhibition is 18.8% (inactive).

Which inhibition does the source give for `COc1ccccc1CNS(=O)(=O)c1ccc2c(c1)NC(=O)CS2` here?
The inhibition was 17.1% (inactive).

For `O=C(O)c1ccc2c(=O)n3c(nc2c1)/C(=C/c1ccc(OC(F)F)cc1OC(F)F)CC3`, which inhibition is on record?
Its inhibition is 1.37% (inactive).

For `COc1ccc(-c2nc(N)ncc2-c2ccc(Cl)cc2)c(O)c1`, which inhibition is on record?
Its inhibition is 8.54% (inactive).

For `CCn1c2ccccc2c2cc(NC(=O)CNC)ccc21`, which inhibition is on record?
Its inhibition is -4.7% (inactive).

Which inhibition does the source give for `O=C(Nc1ccc(NC(=O)c2cccs2)cc1)c1ccc2ccccc2c1` here?
Its inhibition is 24.5% (inactive).

For `O=C(NNS(=O)(=O)c1ccc(F)cc1)C1CCCCC1`, which inhibition is on record?
The inhibition was -10.2% (inactive).

With `COc1ccc(NC(=S)N2CCCC(CO)C2)c(OC)c1` (centres undefined) as the compound, how does the inhibition read?
Its inhibition is -3.35% (inactive).

With `COc1ccc(NC(=O)CN2C(=O)COc3ccc(S(=O)(=O)N4CCOCC4)cc32)cc1` as the compound, how does the inhibition read?
Its inhibition is -3.8% (inactive).

For `O=C(OCc1ccc(Br)cc1)c1cccc(-c2nnc(-c3ccccc3)o2)c1`, which inhibition is on record?
The inhibition was 31.1% (inactive).

Which inhibition does the source give for `O=C(NC1CC1)C(Cc1ccccc1)NS(=O)(=O)c1ccccc1F` (centres undefined) here?
The inhibition was -4.61% (inactive).

With `COc1ccc(-c2csc(Nc3ccccn3)n2)cc1` as the compound, how does the inhibition read?
Its inhibition is 48% (active).

For `S=c1[nH]nc(-c2cccnc2)n1/N=C/C(Cl)=C\c1ccccc1`, which inhibition is on record?
The inhibition was 48.2% (inactive).

For `O=C(O)c1ccccc1NC(=O)c1ccccc1-c1ccccc1C(=O)O`, which inhibition is on record?
The inhibition was -1.49% (inactive).
